PDI inh = inhibitors of human protein disulfide isomerase; 350,000 compounds, 0.052% hits; PDI insulin aggregation turbidity, A650, 90 min; P07237; AID 588391; inhibition, % at 10 µM;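 active means mean inhibition across replicates of 30% or more, whatever share of single replicates reach that level; inconclusive means mean inhibition below 30% while every single replicate reaches 30%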
ERAP1 inh = ERAP1 (human) enzyme inhibition; Q9NZ08; recombinant ERAP1, Leu-AMC fluorescence, 60 min; inhibition, % at 10.7 µM; 340,000 compounds, 0.15% hits; AID 652197;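 active means mean replicate inhibition of at least 30%, or all replicates individually reaching that 30% level; inactive means mean below 30% and not every replicate reaching it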;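 further: 0% = neutral control wells and 100% = L-leucinethiol positive control wells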
MLL AF4-AF9 inh = inhibitors of human MLL-AF4/AF9 interaction; AlphaScreen, biotin-AF4 peptide binding to FLAG-AF9; inhibition, % at 10 µM; 350,000 compounds, 0.47% hits;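 active means every replicate reaching a set inhibition limit, whatever the replicate mean, cut at about 25% in these data; inconclusive means mean inhibition reaches that limit but some replicates miss it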;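 further: 0% = plate neutral control median and 100% = total signal loss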
ERp5 block = blocks human ERp5 reductase activity on insulin. 350,000 compounds, 0.05% hits. ERp5 insulin aggregation, absorbance 650 nm, 90 min. inhibition, % at 9.99 µM. Q15084. AID 651711;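 active means mean replicate inhibition above about 25%, with every replicate also reaching it, limit read from the data, passing the limit was not always enough; inconclusive means only one of those two criteria met; inactive means neither criterion met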
Target sequence (Q15084 whole entry, looked up): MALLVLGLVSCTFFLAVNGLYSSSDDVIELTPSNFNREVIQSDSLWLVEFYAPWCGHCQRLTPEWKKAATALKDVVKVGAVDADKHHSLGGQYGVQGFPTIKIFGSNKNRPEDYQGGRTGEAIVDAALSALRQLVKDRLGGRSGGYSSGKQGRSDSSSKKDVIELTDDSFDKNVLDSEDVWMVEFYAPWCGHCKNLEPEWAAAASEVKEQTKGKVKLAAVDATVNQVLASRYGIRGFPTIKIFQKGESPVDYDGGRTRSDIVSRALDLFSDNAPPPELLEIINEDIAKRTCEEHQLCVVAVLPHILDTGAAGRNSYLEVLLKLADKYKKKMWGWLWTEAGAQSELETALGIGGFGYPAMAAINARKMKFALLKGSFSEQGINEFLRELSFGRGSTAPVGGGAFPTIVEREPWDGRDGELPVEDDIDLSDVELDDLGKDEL
DENV2 CPE = protects cells from dengue virus 2 cytopathic effect | DENV2-infected cells, cytopathic effect rescue, plate reader | 350,000 compounds, 1.7% hits | CPE inhibition, % at 9.99 µM; in the data active means CPE inhibition above about 20%, passing the limit was not always enough; inconclusive means no clear call, values can overlap the other calls; tested in BHK-21 cells;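 further: 0% = median of neutral control wells and 100% = median of positive control wells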
Active calls of the source: *; ? = inconclusive; . = not tested or not shown; ! = not confirmed by another sample. Shown are actives, neighbours in structure and some others; about 1.8% of the full set was active somewhere.

SMILES	PDI inh	ERAP1 inh	MLL AF4-AF9 inh	ERp5 block	DENV2 CPE
COc1ccc(NC(=O)N(C)C[C@@H]2Oc3c(NC(=O)Nc4ccc5c(c4)OCO5)cccc3C(=O)N([C@H](C)CO)C[C@@H]2C)cc1	.	1	7	5	4
C[C@@H]1CCCCO[C@@H](CN(C)C(=O)Nc2ccc3c(c2)OCO3)[C@@H](C)CN([C@@H](C)CO)C(=O)c2cc(NC(=O)Nc3cccc4ccccc34)ccc2O1	.	1	-2	10	61*
C[C@H](CO)N1C[C@H](C)[C@H](CN(C)C(=O)c2ccccc2)Oc2cc(C3=CCCCC3)ccc2S1(=O)=O	.	1	6	1	93*
C/C=C/c1ccc([C@@H]2[C@H](CO)N(Cc3cncnc3)C23CN(C(=O)COC)C3)cc1	.	0	-1	-1	22*
CNC(=O)/C(C#N)=C\c1ccc(CNS(=O)(=O)c2ccc(Cl)cc2)o1	-4	33*	-2	-3	6
O=C(NC1CCCCC1)N1CC2(C1)[C@H](c1ccccc1)[C@H](CO)N2CC1CCOCC1	.	0	-3	-1	4
CCS(=O)(=O)N1CC2(CN(C(=O)CN3CCOCC3)[C@H](CO)c3c2c2ccc(OC)cc2n3C)C1	.	3	1	1	-8
COc1ccc(C(=O)N2C[C@@H]3[C@H](c4ccccc42)[C@H](CO)N3C(=O)NC(C)C)cc1	.	-4	-2	1	27*
CC=Cc1ccc2n(c1=O)C[C@@H]1[C@@H](CO)[C@H](C(=O)NC3CCC3)[C@H]2N1Cc1ccncc1 (mixture of isomers)	.	1	-2	8	?
Cc1ccc(NC(=O)C2CCCCC2)cc1C	-3	.	0	2	70*
COc1ccccc1CNC(=O)C[C@@H]1C[C@H]2c3cc(NC(=O)Nc4ccc(C(F)(F)F)cc4)ccc3O[C@H]2[C@@H](CO)O1	.	2	1	-3	36*
CC1NC(=O)NC1CCCCCC(=O)NCCc1ccccc1 (configuration not stated)	8	-3	77*	13	0
CO[C@@H]1CN(C)C(=O)c2cc(NC(=O)C3CC3)ccc2OC[C@H](C)N(Cc2ccncc2)C[C@H]1C	.	-4	0	7	19
COc1ccc2c3c([nH]c2c1)[C@@H](CO)N(Cc1cccc(F)c1)CC31CN(Cc2ccccn2)C1	.	0	17	-8	39*
CO[C@H]1CN(C)C(=O)c2cc(NS(=O)(=O)CC(F)(F)F)ccc2OC[C@@H](C)N(Cc2cccnc2)C[C@@H]1C	.	4	-2	3	6
Cc1noc(C)c1NC(=O)N(C)C[C@@H]1Oc2c(NC(=O)Nc3cccc4ccccc34)cccc2C(=O)N([C@@H](C)CO)C[C@@H]1C	.	1	1	2	9
O=C(Nc1ccc2c(c1)[C@H]1C[C@H](CC(=O)N3CCc4ccccc4C3)O[C@H](CO)[C@H]1O2)NC1CCCC1	.	-1	3	-1	0
COc1ccccc1OCC(=O)Nc1ccc(N2CCOCC2)cc1N1CCOCC1	3	0	6	7	29*
C[C@H]1CN([C@@H](C)CO)C(=O)c2c(c3ccccc3n2C)-c2ccccc2CO[C@H]1CN(C)Cc1ccc2c(c1)OCCN2C	.	2	44*	-4	0
Cc1cccc(C)c1-n1nnnc1C1(C)CCC(=O)N1Cc1cccnc1 (configuration not stated)	.	12	-2	4	38*
O=C1CCN(Cc2ccc(Br)cc2)CCN1CCO	-2	.	-2	4	29*
CC(C)(C)OC(=O)CNC(=O)c1[nH]cnc1C(=O)N[C@@H](Cc1ccccc1)C(=O)OC(C)(C)C	4	-1	6	0	54*
C#CCNC(=O)C[C@@H]1C[C@@]2(C(=O)OCC)CCC=C2N(Cc2cccc3ccccc23)C1=O	.	-1	0	-2	0
Cc1noc(C)c1NC(=O)Nc1cccc2c1O[C@H](CN(C)C(=O)Nc1c(C)noc1C)[C@H](C)CN([C@H](C)CO)C2=O	.	0	-2	-2	7
COc1ccc(NC(=O)N(C)C[C@H]2Oc3ccc(NS(=O)(=O)c4ccc(F)cc4)cc3CC(=O)N([C@@H](C)CO)C[C@H]2C)cc1	.	-4	-1	7	-4
SMILES	PDI inh	ERAP1 inh	MLL AF4-AF9 inh	ERp5 block	DENV2 CPE
COc1ccccc1-n1nnnc1SCC(=O)NCC1(N2CCOCC2)CCCCC1	4	2	27*	-17	0
C[C@@H]1CCCCO[C@@H](CN(C)C(=O)Cc2ccccc2)[C@@H](C)CN([C@H](C)CO)C(=O)c2cc(NS(=O)(=O)c3cn(C)cn3)ccc2O1	.	-1	1	-4	-1
Cc1cc(Br)ccc1NC(=O)CN(C)C(=O)CNC(=O)Cc1ccccc1	-8	-2	-2	-3	-5
CCO[C@H]1OC(C(=O)Nc2ccccc2)=C[C@@H](c2coc3ccccc3c2=O)[C@@H]1CCCO	-3	0	0	-1	23*!
COc1ccc(S(=O)(=O)Nc2cc3c4c(c2)CCN4C(=O)CC3)cc1	-1	0	0	3	60*
COc1cccc(C(=O)Oc2cc(C)[nH]c(=O)c2[N+](=O)[O-])c1OC	-11	-1	1	-3	101*
C[C@@H]1CN([C@H](C)CO)C(=O)c2cc(C3=CCCCC3)cnc2O[C@@H]1CN(C)C(=O)C1CCOCC1	.	1	-2	-4	-6
COCCN(C[C@H]1N[C@H](CO)[C@@H]1c1ccc(-c2ccc(F)cc2)cc1)C(C)=O	.	-4	2	5	35*
C[C@@H]1CN([C@H](C)CO)C(=O)c2cccc(NC(=O)Nc3cccc4ccccc34)c2O[C@H]1CN(C)C(=O)Nc1ccc(C(F)(F)F)cc1	.	-1	12	62*	15
C[C@@H]1CCCCO[C@@H](CN(C)Cc2ccc(C(=O)O)cc2)[C@H](C)CN([C@@H](C)CO)C(=O)c2cc(NC(=O)CCCN(C)C)ccc2O1	.	-5	0	4	38*
COCCCNC(=O)C[C@H]1C[C@H](C(=O)N(C(C)C)C(C)C)[C@@]2(C)c3[nH]c4cc(CCC(=O)N(C)C)ccc4c3CCN2C1=O	-10	-3	-1	-4	37*
Cc1noc(C)c1NC(=O)N(C)C[C@H]1Oc2c(cccc2N(C)C)C(=O)N([C@@H](C)CO)C[C@@H]1C	.	-2	-16	3	25*
COCC(=O)N1[C@@H]2c3ccc(/C=C/c4ccccc4)c(=O)n3C[C@H]1[C@H](CO)[C@H]2C(=O)N1CCOCC1	.	108*	2	-5	6
CN(C)c1ccc2c(c1)[C@H]1C[C@@H](CC(=O)NCc3ccc(Oc4ccccc4)cc3)O[C@H](CO)[C@H]1O2	.	0	21	-3	82*
COc1ccc2c3c(n(C)c2c1)[C@@H](CO)N(C(=O)Nc1ccc(F)cc1)CC31CN(C(=O)Nc2c(C)noc2C)C1	.	-2	1	-10	-2
